Source: PubChem
The list is a sample of the results.
aSyn 5UTR act: Activators via SNCA 5'UTR binding, MLPCN. activity score, % (tested at 7.5 µM), hits read low. alpha-synuclein 5'UTR reporter, activators screen. actives 7.1% (n = 300,000); in the data active = activity score below about -60%
Hits are given with their value.

Screening COc1cccc(C(=O)/C=C/Nc2cccc(O)c2)c1 returned aSyn 5UTR act -87.
Screening Cc1ccc(NC(=O)c2cncc(Br)c2)cc1S(=O)(=O)N(C)C returned aSyn 5UTR act -127.
CC(C)Sc1nc2ccc(Br)cc2[nH]1 was read as aSyn 5UTR act -120.
For CCOc1ccc(-c2nnc(-c3ccco3)o2)cc1OCC the results were aSyn 5UTR act -76.1.
Screening Cc1c(Cl)c(C(=O)NNC(=S)Nc2ccc(F)cc2)nn1C returned aSyn 5UTR act -70.
For CC(C)c1cc(C(=O)Nc2cccc(C(F)(F)F)c2)no1 the results were aSyn 5UTR act -102.
`COc1cc(CC(=O)OCC(=O)c2ccc3c(c2)OCCO3)cc(OC)c1OC` gave aSyn 5UTR act inactive.
COc1ccc(-n2c(SC(C)C(=O)Nc3ncc(Cl)cc3Cl)nc3ccccc32)cc1 (stereo unspecified) was read as aSyn 5UTR act inactive.
For Cc1nc2ccc(NC(=O)c3ccccc3)cc2s1 the results were aSyn 5UTR act -106.3.
O=C(/C=C/c1cccc(Cl)c1)Nc1ccncc1 was read as aSyn 5UTR act -112.
COC(=O)c1cn(C(=O)c2ccc(OC)cc2)c2ccccc12 was read as aSyn 5UTR act -147.
For CCOc1ccc2nc(SCC3CC3(Cl)Cl)[nH]c2c1 (stereo unspecified) the results were aSyn 5UTR act -153.
`O=C(Nc1sc2c(c1C(=O)O)CCCCC2)c1ccco1` gave aSyn 5UTR act -95.7.
For CC(C)Cc1ccc(C(C)C(N)=NCCc2ccccc2)cc1 (stereo unspecified) the results were aSyn 5UTR act -74.8.
`O=C1NC(=Nc2ccccc2)/C(=C/c2ccco2)S1` gave aSyn 5UTR act -65.
`c1ccc(-c2cc(N3CCCCCC3)n[nH]2)cc1` gave aSyn 5UTR act -74.
For c1ccc(-c2csc(-c3ccc(-c4csnn4)cc3)n2)cc1 the results were aSyn 5UTR act -192.
c1ccc(COc2ccc(-c3csnn3)cc2)cc1 was read as aSyn 5UTR act -185.
Screening COc1ccc(N2CCN(c3nccs3)CC2)cc1 returned aSyn 5UTR act -154.
Screening COc1ccc2nc(N3CCOCC3)cc(C)c2c1 returned aSyn 5UTR act -79.
COC(=O)N/N=C/c1cccc(OCCSc2ccc(Cl)cc2)c1 was read as aSyn 5UTR act -82.
For CCCCn1nnc(NC(=O)c2cc3ccccc3o2)n1 the results were aSyn 5UTR act -136.8.
`O=C(Nc1ccc2c(c1)OCO2)Nc1cnccn1` gave aSyn 5UTR act -98.3.
Screening CCOC(=O)C(=CNc1ccc(C(F)(F)F)cc1Cl)C(=O)OCC returned aSyn 5UTR act -96.9.
For Cc1ccc(CNc2ccc(N3CCOCC3)cc2)s1 the results were aSyn 5UTR act -86.
Screening N#Cc1c(NC(=O)CSc2ncn[nH]2)sc2c1CCCCC2 returned aSyn 5UTR act inactive.
`Cc1ccc2[nH]c(=O)c(C3C(C#N)=C(N)Oc4c3ccc3cccnc43)cc2c1` (stereo unspecified) gave aSyn 5UTR act inactive.
For CN(C)S(=O)(=O)c1ccc(C(=O)Nc2ccc3c(c2)CCC3)cc1 the results were aSyn 5UTR act -92.9.
Screening c1ccc2[nH]c(SCc3ccc(-c4nnco4)cc3)nc2c1 returned aSyn 5UTR act -142.
COCC(=O)n1nc(-c2ccccc2)nc1NCc1ccc(N(C)C)cc1 was read as aSyn 5UTR act -83.
Nc1nc(SCc2ccccc2)ns1 was read as aSyn 5UTR act -88.8.
For Cc1cccc(NC(=O)c2cc(=O)c3ccccc3o2)c1 the results were aSyn 5UTR act -66.6.
`Cc1ccc(NC(=O)c2cc3ccccc3cc2O)cc1` gave aSyn 5UTR act -179.4.
For C/C(=N/NC(=O)c1ccccn1)c1ccc(O)cc1 the results were aSyn 5UTR act -90.2.
O=C1NC(=O)/C(=C\c2ccc(OCc3cccc(C(=O)O)c3)c(Cl)c2)N1 was read as aSyn 5UTR act inactive.
Screening Cc1ccc2c(Cl)c(C(=O)Nc3cc(C)on3)sc2c1 returned aSyn 5UTR act -121.7.
Cn1c(-c2ccc(CN3CCCCC3)o2)nc2ccccc21 was read as aSyn 5UTR act -89.
For Cc1ccc(C)n1-n1c(C)nc2sc(-c3ccccc3)cc2c1=O the results were aSyn 5UTR act -105.
For COC(=O)c1sc(NC(=O)COc2ccccc2)nc1C the results were aSyn 5UTR act -142.
Screening CCOc1ccccc1NC(=O)c1nc(S(=O)(=O)Cc2cccc(C)c2)ncc1Cl returned aSyn 5UTR act inactive.
